test: HSE-luciferase reporter activators – cell-based (AID 1611); details: human cells, HSE-luciferase heat shock reporter; stronger effect = higher value

SMILES	fold change
CCN(CC)CCCC(C)Nc1c2ccc(Cl)cc2nc2ccc(OC)cc12 (stereo not given)	0.97
COc1c2occc2c(OC)c2c(=O)cc(C)oc12	0.96
CN(C)CCC=C1c2ccccc2C=Cc2ccccc21	0.63
Cc1cc(C)nc(NS(=O)(=O)c2ccc(N)cc2)n1	1.02
CCCCCC(=O)O[C@]1(C(C)=O)CCC2C3CCC4=CC(=O)CC[C@]4(C)C3CC[C@@]21C (stereo not given in full)	1.47
OC[C@H]1O[C@@H](O[C@@H]2[C@@H](CO)O[C@](O)(CO)[C@H]2O)[C@H](O)[C@@H](O)[C@H]1O	0.82
CCCCCCOc1ccccc1C(N)=O	0.59
O=C(O)c1ccccc1OP(=O)(O)O	1.04
c1ccc(CN(CC2=NCCN2)c2ccccc2)cc1	1.78
COc1cc(NS(=O)(=O)c2ccc(N)cc2)nc(OC)n1	0.93
Cc1ccccc1N1C(=O)c2cc(S(N)(=O)=O)c(Cl)cc2NC1C (stereo not given)	0.83
O=c1ccn([C@@H]2O[C@H](COP(=O)(O)OP(=O)(O)OP(=O)(O)O)[C@@H](O)[C@H]2O)c(=O)[nH]1	1.15
CCN(CC)CCOc1ccc2c(c1)C(=O)c1cc(OCCN(CC)CC)ccc1-2	0.93
CCn1cc(C(=O)O)c(=O)c2ccc(C)nc21	0.98
CCN(CC)C(=O)c1cccc(C)c1	0.91
Oc1c(I)cc(I)c2cccnc12	1.19
CC[C@H](C)C(=O)O[C@H]1CCC=C2C=C[C@H](C)C(CCC3C[C@@H](O)CC(=O)O3)[C@H]21 (stereo not given in full)	1.15
O=C1c2cccc(O)c2C(=O)c2c(O)cccc21	0.86
CCOc1ccc(Cc2nccc3cc(OCC)c(OCC)cc23)cc1OCC	1.35
CC(=O)Nc1ccccc1	0.93

SMILES	fold change
O=C(O)c1cc2cc(Cc3cccnc3)ccc2o1	0.83
O=C1NS(=O)(=O)c2ccccc21	0.91
O=C(Cn1ccnc1[N+](=O)[O-])NCCO	0.93
COC1=CC(=O)C[C@@H](C)[C@]12Oc1c(Cl)c(OC)cc(OC)c1C2=O	0.94
CC(C)=CCC/C(C)=C/CO	3.1
CC(=O)OCC1=C(C(=O)O)N2C(=O)[C@@H](NC(=O)Cc3cccs3)[C@H]2SC1	1.09
O=c1cc[nH]c(=S)[nH]1	0.78
COC(=O)Nc1nc2ccc(Sc3ccccc3)cc2[nH]1	0.92
CC1(C)S[C@@H]2[C@H](NC(=O)[C@@H](N)c3ccc(O)cc3)C(=O)N2[C@H]1C(=O)O	1.21
CCC(=O)O[C@H]1[C@H](O[C@@H]2[C@@H](C)[C@H](O[C@H]3C[C@@](C)(OC)[C@@H](O)[C@H](C)O3)[C@@H](C)C(=O)O[C@H](CC)[C@@](C)(O)[C@H](O)[C@@H](C)C(=O)[C@H](C)C[C@@]2(C)O)O[C@H](C)C[C@@H]1N(C)C	1.55
CC(C)(C)NC[C@@H](O)COc1nsnc1N1CCOCC1	0.87
CO[C@]12C[C@@H](COC(=O)c3cncc(Br)c3)CN(C)[C@@H]1Cc1cn(C)c3cccc2c13	0.91
N[C@@H]1CONC1=O	1.23
CNCCC=C1c2ccccc2CCc2ccccc21	1.45
CCOC(N)=O	0.87
CCN(CC)CCNC(=O)c1cc(Cl)c(N)cc1OC	1.24
CO[C@@H]1[C@@H](O[C@@H]2O[C@H](C)[C@@H](O[C@H]3C[C@@](C)(O)[C@H](O)[C@H](C)O3)[C@H](N(C)C)[C@H]2O)[C@@H](CC=O)C[C@@H](C)[C@@H](O[C@H]2CC[C@H](N(C)C)[C@@H](C)O2)/C=C/C=C/C[C@H](C)OC(=O)C[C@H]1O	62.6
Cc1ccc(S(=O)(=O)NC(=O)NN2CCCCCC2)cc1	0.73
O=C1c2ccccc2C(=O)C1c1ccccc1	331
OCc1ccccc1O[C@@H]1O[C@H](CO)[C@@H](O)[C@H](O)[C@H]1O	1.04

Source: PubChem BioAssay AID1611 (NINDS Approved Drug Screening Program, 2009)
